TDP1 block: qHTS Assay for Inhibitors of Tyrosyl-DNA Phosphodiesterase (TDP1); Potency, µM (top dose mostly 130 µM), for the others: at the top dose activity change, negative = inhibition, hits mostly inhibitors; Tyrosyl-DNA phosphodiesterase 1 (Homo sapiens), Q9NUW8; 0.28% of 350,000 active; AID 485290, 2010; recombinant TDP1, AlphaScreen DNA substrate cleavage; note: potency is the fitted concentration of half-maximal effect; nearly all actives have a fitted effect of over 40% in size
Target sequence (Q9NUW8 whole entry, looked up): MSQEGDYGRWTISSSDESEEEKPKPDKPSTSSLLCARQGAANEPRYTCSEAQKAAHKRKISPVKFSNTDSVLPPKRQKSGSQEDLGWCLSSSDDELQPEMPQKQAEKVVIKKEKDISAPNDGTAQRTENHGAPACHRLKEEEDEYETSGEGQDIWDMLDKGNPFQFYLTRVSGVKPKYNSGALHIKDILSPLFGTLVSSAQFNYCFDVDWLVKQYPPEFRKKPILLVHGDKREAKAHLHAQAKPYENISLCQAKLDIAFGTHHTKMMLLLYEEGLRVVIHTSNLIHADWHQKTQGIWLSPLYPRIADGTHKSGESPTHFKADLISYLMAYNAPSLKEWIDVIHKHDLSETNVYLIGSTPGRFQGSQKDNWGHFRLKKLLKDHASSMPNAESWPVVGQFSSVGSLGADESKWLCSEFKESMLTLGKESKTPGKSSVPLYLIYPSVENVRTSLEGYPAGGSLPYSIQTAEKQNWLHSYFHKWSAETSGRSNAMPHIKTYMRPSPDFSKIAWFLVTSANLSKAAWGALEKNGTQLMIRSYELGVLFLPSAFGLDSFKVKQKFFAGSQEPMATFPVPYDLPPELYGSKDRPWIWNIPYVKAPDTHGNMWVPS
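Enzyme-compound mixtures sat 15 min at room temperature, followed by a 5 min reaction with 15 nM final substrate and 10 min with AlphaScreen beads. Recombinant human Tdp1 was used at 1 nM final.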
ELG1 DNA repair: qHTS screen for small molecules that inhibit ELG1-dependent DNA repair in human embryonic kidney (HEK293T) cells expressing luciferase-tagged ELG1; Potency, µM (series often up to 46.1 µM), for inactives: top-dose activity change, negative = inhibition, most hits filed as inhibitors; HEK293T ELG1-luciferase reporter, luminescence, 16 h; DNA damage induced by 5-fluorouridine; 2.3% of 330,000 active; note: potency is the fitted concentration of half-maximal effect; nearly all actives have a fitted effect of over 55% in size
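Step one: seed 2,000 cells per well. Step two: pin-transfer compound or DMSO alongside 5-fluorouridine. Step three: incubate 16 hr, 37 °C, 5% CO2. Step four: add ONE-Glo, wait 30 min, read luminescence.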
TDP1 cell noCPT: qHTS for Inhibitors of human tyrosyl-DNA phosphodiesterase 1 (TDP1): qHTS in cells in absence of CPT. DT40 Tdp1-/- hTDP1 cells, no CPT, ATP luminescence, 48 h. AID 686978, 2013. 15% of 420,000 active. Potency, µM (titrated, usually from 46.2 µM), without a hit: at the highest dose activity change, negative = growth inhibition, usual class: inhibitors; note: potency is the fitted concentration of half-maximal effect; nearly all actives have a fitted effect of over 55% in size
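Cells were dispensed at 400 per well, compounds added by pin tool, plates incubated ≥48 hr at 37 °C, then CellTiter-Glo added for 30 min at room temperature before luminescence reading. Line: DT40 Tdp1-/- complemented with hTDP1; camptothecin omitted.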
Giardia killer: Small Molecules that selectively kill Giardia lamblia: qHTS. 0.15% of 340,000 active. activity change, % at 7.66 µM, hits read low. Giardia lamblia trophozoite viability; in the data active = activity change below about -80%; inconclusive = between about -30% and that limit;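 note: parasites exposed to compound for two days anaerobically before the ATP read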
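Trophozoite viability was measured as ATP-dependent luminescence, read 15-30 min after reagent addition. Before that, parasites at 100 cells/well were exposed to compounds for 48 h, anaerobically, at 37 deg C.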
IL-1B inflam inh: qHTS for Inhibitors of Inflammasome Signaling: IL-1-beta AlphaLISA Primary Screen; THP-1 LPS/ATP IL-1B secretion, AlphaLISA, 16 h; active compounds read low; activity change, % at 57.5 µM; 4.7% of 360,000 active; AID 743279, 2014; in the data active = activity change below about -50%; inconclusive = mostly about -30% to -49%
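Secreted IL-1B measured by AlphaLISA bead assay after 16 h compound exposure of THP-1 cells; compounds (final up to 57.5 uM) added 1 h before LPS (250 ng/mL) and ATP (1.25 mM) stimulation; lower signal means less secretion.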
TDP1 cell CPT: qHTS for Inhibitors of human tyrosyl-DNA phosphodiesterase 1 (TDP1): qHTS in cells in presence of CPT. chicken DT40 Tdp1-/-;hTDP1 cells + 20 nM CPT, ATP luminescence, 48 h. Potency, µM (top dose mostly 46.2 µM), without a hit: at the top dose activity change, negative = growth inhibition, hits mostly inhibitors. 12% of 420,000 active. AID 686979, 2013; note: potency is the fitted concentration of half-maximal effect; nearly all actives have a fitted effect of over 55% in size
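Cell growth measured by CellTiter-Glo luminescence after a minimum 48 h, 37 C compound exposure with 20 nM CPT in Tdp1-knockout DT40 cells stably expressing hTDP1, seeded 400/well; qHTS titration format.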
* = called active by the depositor; ? = inconclusive; . = no result given. An excerpt weighted towards active compounds, which were near 19% of everything screened. Unless noted, calls come from the whole dose curve; as a rule, active = well fitted curve in the direction sought with a large enough effect; inconclusive = small, poorly fitted or top-dose-only effect, or another doubt; inactive = no such curve, though single readings can be large; an effect the other way counts as inactive or inconclusive. % is set by controls: 0 for no effect and ±100 for the full control effect.

SMILES | TDP1 block | ELG1 DNA repair | TDP1 cell noCPT | Giardia killer | IL-1B inflam inh | TDP1 cell CPT
CCCC(=O)Nc1cc2c3c(c1)CC(=O)N3CCC2 | 1% | ? | ? | -11 | -17 | -3%
COc1ccc(NC(=O)CC2Nc3cc(C)c(C)cc3NC2=O)c([N+](=O)[O-])c1 (stereo not given) | 6% | 14% | 5.8µM* | 1 | -6 | ?
O=C(CNC(=O)/C=C/c1ccccc1)N=Nc1c(O)n(Cc2ccccc2)c2ccccc12 | 2% | -24% | . | . | . | .
C(=C\c1ccccc1)/C=N/Nc1nc2ccccc2[nH]1 | 11% | ? | 7.3µM* | -2 | 54 | 7.3µM*
COCn1c(=O)c2c(nc(SC3=NCCS3)n2Cc2ccccc2C)n(COC)c1=O | 10% | 18µM* | ? | -2 | -8 | 23µM*
COc1cccc(CNC(=O)CCC2CCCN(C(=O)c3csc(C(C)C)n3)C2)c1 (stereo not given) | 3% | ? | ? | -1 | 30 | ?
CN(C(=O)c1ccc(S(=O)(=O)N2CCCC2)cc1)C1CCS(=O)(=O)C1 (stereo not given) | . | 9% | 25% | 8 | 10 | ?
CCN(Cc1ccccc1)Cc1ccc(OCc2ccccc2)cc1 | . | 3% | ? | -14 | 15 | -17%
C=C(C)CSc1nc2nc(C)c(Br)cc2[nH]1 | 1% | ? | . | . | . | .
C[C@@H]1CN([C@@H](C)CO)S(=O)(=O)c2ccc(-c3ccc(C#N)cc3)cc2O[C@@H]1CN(C)Cc1ccccn1 | . | . | 13µM* | . | -28 | ?
CC(=O)NCC(=O)N1CCCC(C(=O)c2ccc(Oc3ccccc3)cc2)C1 (stereo not given) | 5% | 12% | ? | -23 | -17 | 9.2µM*
O=C(NC1=C(NC2CCS(=O)(=O)C2)C(=O)c2ccccc2C1=O)c1ccccc1 (stereo not given) | 2% | ? | 2.3µM* | 8 | -93* | 2.1µM*
COc1cc2nc(N(C)C)nc(N)c2cc1OC | -5% | 6% | 26µM* | -9 | 0 | ?
Cc1ccc(-c2c(C(=O)Nc3ccccc3F)oc(=O)c3ccccc23)cc1 | 2% | . | ? | . | . | ?
Cc1ccc(CN(C(=O)COc2cccc(Cl)c2)c2ccccn2)o1 | 2% | . | ? | . | . | ?
O=C(Nc1cccc(C(F)(F)F)c1)C1Cc2c(-c3ccccc3)ccnc2O1 (stereo not given) | . | . | 26µM* | . | -3 | ?
Cc1ccc(NC(=O)C2CC(=O)N(C(C)C)C2)cc1Cl (stereo not given) | 7% | 1% | 2% | 5 | 0 | -29%
O=S(=O)(Cc1ccccc1)N1CCN(c2nc(-c3cccs3)nc3ccccc23)CC1 | 1% | . | 13µM* | 3 | . | ?
NC(=S)N/N=C/c1ccc(-c2cc(Cl)c(Cl)cc2Cl)o1 | 8% | 2% | 4.6µM* | 7 | 29 | 3.7µM*
Cc1ccc(CN(C(=O)COc2ccccc2Cl)c2ccccn2)o1 | 3% | . | ? | . | . | ?
Cc1c([N+](=O)[O-])cnc2ccccc12 | . | . | ? | . | . | -10%
OC[C@@H]1CN(Cc2ccc(Cl)cc2)C[C@H](n2cnc3c(N4CCN(c5ccccc5)CC4)ncnc32)O1 | . | . | 18µM* | . | -18 | ?
CCn1c(CN2CCCCC2)nc2cc(NC(=O)c3ccc([N+](=O)[O-])cc3)ccc21 | 5% | . | 9.2µM* | . | . | 9.2µM*
C=C1CC(COc2cc(=O)oc3ccccc23)(c2ccccc2)OC1=O (stereo not given) | . | . | 1.6µM* | -19 | -117* | 1.2µM*
CSCCC(NS(=O)(=O)c1ccc2ccccc2c1)C(=O)OCC(=O)c1ccc(C(C)C)cc1 (stereo not given) | 3% | ? | 16µM* | 0 | 3 | 23µM*
SMILES | TDP1 block | ELG1 DNA repair | TDP1 cell noCPT | Giardia killer | IL-1B inflam inh | TDP1 cell CPT
CC(C)N=c1scc(-c2cccs2)n1/N=C/c1ccc(O)c(O)c1O | 12% | ? | 13µM* | 17 | -83* | 13µM*
Cc1cc(NC(=O)COCc2cc(-c3ccc(F)cc3)on2)ccc1Br | -1% | . | -7% | . | . | 5%
N#Cc1cccc(-c2nc3cnc(Oc4cccc(Cl)c4)nc3n(C3CC3)c2=O)c1 | . | . | -11% | . | . | 0%
O=C(/C=C/c1ccc(Cl)cc1)N1CCN(c2ccc([N+](=O)[O-])c(N3CCOCC3)c2)CC1 | 2% | 18µM* | ? | 15 | 2 | ?
CN(CCOC(=O)/C=C/c1ccccc1)C(C)(C)C | 2% | ? | 2% | -5 | -3 | 3%
COc1ccc(NC(=O)c2oc3ccc(S(=O)(=O)N4CCCCC4)cc3c2C)cc1 | 5% | . | ? | . | . | ?
Clc1ccc(CNc2nnnn2-c2ccccc2)c(Cl)c1 | 0% | ? | ? | 11 | -7 | ?
CC1(C(=O)NCCc2ccccc2)Cc2c(-c3cccc(C(F)(F)F)c3)ccnc2O1 (stereo not given) | . | . | ? | . | 56 | ?
CN(Cc1ccccc1)S(=O)(=O)c1ccc(F)c(C(=O)Nc2cc(Cl)cc(Cl)c2)c1 | 5% | . | ? | . | . | ?
Cc1ccc(Cl)cc1N1CCN(C(=O)C2CCN(S(C)(=O)=O)CC2)CC1 | 5% | -11% | 5.8µM* | -1 | 0 | ?
COc1ccc2c(c1)OC/C(=C/c1ccc(O)c(O)c1)C2=O | 5% | . | 2.6µM* | . | . | 3.3µM*

From PubChem
